The structures appear in SMILES notation. A number with no mark means an inactive call. The rule behind the calls is not given here.

In general, remaining activity refers to the signal under treatment as a percentage of the control signal.

The subject of the assay is Aerobactin synthetase IucA (Klebsiella pneumoniae, hypervirulent). As to the kind of experiment: IucA enzyme inhibition, biochemical, LOPAC library, absorbance readout (AID 1346212).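 Note: 100% = no compound wells and 0% = no enzyme wells.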 As to conditions: IucA enzyme assay, absorbance (OD) readout; active compounds read low;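 tested at 8 µM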.
For `CNCCCC1c2ccccc2C=Cc2ccccc21`, the remaining activity was 101%.
With `N[C@@H](Cc1c[nH]c2ccc(O)cc12)C(=O)O`, the remaining activity was 99.1%.
The result for `Cc1[nH]c(=O)c(C#N)cc1-c1ccc2nccn2c1` reads 112%; that for `Nc1ccc(N2C(=O)c3ccccc3C2=O)c(Cl)c1`, 105%; that for `CC1=C(C(=O)O)N2C(=O)[C@@H](NC(=O)[C@H](N)c3ccccc3)[C@H]2SC1`, 118%.
The result for `Fc1cccc(/C=N/N=C/c2cccc(F)c2)c1` reads 123%; that for `Nc1nc(SCc2ccc([N+](=O)[O-])cc2)c2ncn([C@@H]3O[C@H](CO)[C@H](O)C3O)c2n1` (stereo partly drawn), 107%.
The result for `C[N+](C)(C)CCCCCCCCCC[N+](C)(C)C` reads 91.8%; that for `Cn1cc(C(F)(F)F)nc1-c1ccc(OCC(O)CNCCOc2ccc(O)c(C(N)=O)c2)cc1` (stereo not drawn), 96.8%.
In the case of `CN1C2CCC1CC(NC(=O)c1nn(C)c3ccccc13)C2` (stereo not drawn), the remaining activity was 107%.
With `O=c1cc(-c2ccccc2)[nH]c2nc(Cl)ccc12`, the remaining activity is 117%.
With `CC(=O)NNC(=O)N1Cc2ccccc2Oc2ccc(Cl)cc21`, the remaining activity was 105%.
With `O=C(N[C@@H](Cc1ccccc1)C(=O)CCl)OCc1ccccc1`, the remaining activity was 111%.
The result for `CC(C)C(=O)c1c(C(C)C)nn2ccccc12` reads 125%; that for `COCC(=O)O[C@]1(CCN(C)CCCc2nc3ccccc3[nH]2)CCc2cc(F)ccc2[C@@H]1C(C)C`, 128%.
Take `CNc1ncnc2c1ncn2[C@H]1C[C@H](OP(=O)(O)O)[C@@H](COP(=O)(O)O)O1`: the remaining activity was 124%.
Consider `c1cnc2c(c1)ccc1cccnc12`, for which the remaining activity was 101%.
The result for `COc1cc(N)c(Cl)cc1C(=O)OCCN1CCCCC1` reads 110%; that for `NCCCNCCCCNCCCN`, 108%; that for `N#C/C(=C\c1ccc(O)c(O)c1)C(=O)NCCc1ccccc1`, 102%.
As to `CC(=O)O[C@H]1C[C@@H]2CC[C@@H]3[C@H](CC[C@@]4(C)[C@H]3C[C@H]([N+]3(C)CCCCC3)[C@@H]4OC(C)=O)[C@@]2(C)C[C@@H]1[N+]1(C)CCCCC1`, the remaining activity is 121%.
Take `Nc1c(S(=O)(=O)O)cc(Nc2ccc(Nc3nc(Cl)nc(Nc4cccc(S(=O)(=O)O)c4)n3)c(S(=O)(=O)O)c2)c2c1C(=O)c1ccccc1C2=O`: the remaining activity was 100%.
On to `O=C(OCCN1CCCCC1)c1c[nH]c2ccccc12`, for which the remaining activity is 102%.

Source of the values: PubChem BioAssay.
